Rows were chosen to be rich in hits. Some 19% of all compounds tested hit in one or more screens of this group.
BCR signal inh = qHTS Assay to Find Inhibitors of Chronic Active B-Cell Receptor Signaling | AID 493014, 2011 | Potency, µM (doses to about 46.1 µM), without a hit: at the highest dose activity change, negative = inhibition, hits mostly inhibitors | actives 0.05% (n = 340,000) | ABC-DLBCL IkBa-CBG/CBR reporter, luminescence ratio, 4 h; active = well fitted inhibition curve with a large enough effect in the signal ratio, with a control signal flat, not every such curve was filed as active; inconclusive = small, poorly fitted or top-dose-only effect, or effect the other way, or a change in a side signal; the % refers to the signal ratio;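 also: potency is read from the fitted curve at half-maximal effect; plate controls were basal doxycycline-induced cells for no effect and cells given 10 µM MG132 for full effect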
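TMD8 ABC-DLBCL cells carrying doxycycline-inducible green luciferase fused to IkappaBalpha plus unfused red luciferase were exposed to compounds (up to 46 uM) for 4 hrs at 37C. Activity came from the overlap-corrected green/red luminescence ratio.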
IL1B secr inh = qHTS for Inhibitors of Inflammasome Signaling: IL-1-beta AlphaLISA Primary Screen; THP-1 LPS/ATP IL-1B secretion, AlphaLISA, 16 h; hits give low values; activity change, % at 57.5 µM; actives 4.7% (n = 360,000); in the data active = activity change below about -50%; inconclusive = mostly about -30% to -49%; also: % is scaled to controls: 0 for no effect and ±100 for the full control effect
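THP-1 cells pretreated 1 hr with compounds (up to 57.5 uM final), then stimulated with LPS (250 ng/mL final) plus ATP (1.25 mM final); secreted IL-1B measured by AlphaLISA after 16 hr, decreased signal indicating inhibition.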
TDP1 cell CPT = qHTS for Inhibitors of human tyrosyl-DNA phosphodiesterase 1 (TDP1): qHTS in cells in presence of CPT | chicken DT40 Tdp1-/-;hTDP1 cells + 20 nM CPT, ATP luminescence, 48 h | Potency, µM (top dose mostly 46.2 µM), for the others: at the highest dose activity change, negative = growth inhibition, hits mostly inhibitors | actives 12% (n = 420,000) | AID 686979, 2013; also: potency is read from the fitted curve at half-maximal effect; % is scaled to controls: 0 for no effect and ±100 for the full control effect; nearly all actives have a fitted effect of over 55% in size
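Chicken DT40 Tdp1-/- cells stably complemented with human TDP1 were seeded at 400 cells/well in medium containing 20 nM camptothecin, exposed to pin-transferred compounds, and grown at 37 °C for at least 48 hr. Viability was read as ATP luminescence.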
SW480 rereplic = A quantitative high throughput screen for small molecules that induce DNA re-replication in SW480 colon adenocarcinoma cells | Potency, µM (highest dose often 46.1 µM), for inactives: at the top dose re-replication activation, most hits filed as activators | SW480 DNA re-replication, Hoechst DNA content imaging, 48 h | actives 1.8% (n = 340,000); also: potency is read from the fitted curve at half-maximal effect; % of control where 0% means no effect; nearly all actives have a fitted effect of over 55% in size
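Treated cells incubate 48 hr (37 C, 5% CO2), are stained 40 min with Hoechst, and nuclear fluorescence is enumerated; a rise in nuclei with high DNA signal marks re-replication.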
MCF10A rereplic = A quantitative high throughput screen for small molecules that induce DNA re-replication in MCF 10a normal breast cells. AID 624296, 2012. Potency, µM (top dose mostly 46.1 µM), inactives show at the highest dose activity, positive = re-replication, usual class: activators. actives 2.9% (n = 350,000). MCF 10A DNA re-replication, Hoechst nuclear intensity, 48 h; also: potency is read from the fitted curve at half-maximal effect; % of control where 0% means no effect; nearly all actives have a fitted effect of over 50% in size
DT40 TDP1 no CPT = qHTS for Inhibitors of human tyrosyl-DNA phosphodiesterase 1 (TDP1): qHTS in cells in absence of CPT. DT40 Tdp1-/- hTDP1 cells, no CPT, ATP luminescence, 48 h. Potency, µM (series often up to 46.2 µM), for the others: at the highest dose activity change, negative = growth inhibition, hits mostly inhibitors. actives 15% (n = 420,000); also: potency is read from the fitted curve at half-maximal effect; % is scaled to controls: 0 for no effect and ±100 for the full control effect; nearly all actives have a fitted effect of over 55% in size
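Camptothecin absent (DMSO only). Human TDP1-complemented DT40 knockout cells, 400 cells/well, 37 °C for minimum 48 hr; ATP measured via CellTiter-Glo, 30 min dark incubation, luminescence.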
* = called active by the depositor; ? = inconclusive; · = no result shown; [ ] = remark or other dose. Unless noted, calls follow the shape of the dose curve; as a rule, active = well fitted curve in the direction sought with a large enough effect; inconclusive = small, poorly fitted or top-dose-only effect, or another doubt; inactive = no such curve, though single readings can be large; an effect the other way counts as inactive or inconclusive.

SMILES	BCR signal inh	IL1B secr inh	TDP1 cell CPT	SW480 rereplic	MCF10A rereplic	DT40 TDP1 no CPT
Cc1nc(Nc2nc3ccccc3o2)nc2c1CCC2	?	-21.9	?	?	-125.3%[0.0737 µM]	20.6µM*
C[C@H](CO)N1C[C@H](C)[C@@H](CN(C)S(=O)(=O)c2ccccc2C#N)OCc2cn(nn2)CCCC1=O	·	7.3	12.1%	·	·	1.9%
Cc1ccc2oc(-c3cc(NC(=O)c4ncn[nH]4)ccc3O)nc2c1	3.7%	24.1	?	5.0%	-1.0%	?
COc1cccc2sc(NN)nc12	?	-0.6	?	-2.5%	2.9%	?
CC(=O)c1ccc(-c2cccc(-c3nc4ccccn4c3NC3CCCCC3)c2)cc1	0.1%	-65.5*	23.1µM*	?	?	14.6µM*
CCOC(=O)c1c(C)oc2nc(C)nc(Nc3cccc(OC)c3)c12	·	·	-26.9%	·	·	-25.2%
CCC(=O)N1CCc2cc(Br)cc(S(=O)(=O)N3CCN(c4ccc(C)cc4)C(C)C3)c21 (configuration not stated)	·	·	9.0%	·	·	-6.3%
CCOC(=O)c1c(-c2ccccc2)csc1NC(=O)c1cc(=O)c2ccc(C)cc2o1	·	·	-17.5%	·	·	-18.8%
CCCCn1nnnc1C(c1cc2ccccc2o1)N1CCN(c2c(C)cccc2C)CC1 (configuration not stated)	·	4.2	?	·	·	18.4µM*
COc1cccc(CN(c2ccccc2C(=O)O)S(=O)(=O)c2ccc(C)cc2)c1	·	23.5	2.0%	-1.9%	2.4%	-6.9%
COc1ccc(NC(=O)CSc2ccc(-c3ccccn3)nn2)cc1OC	?	73.1	23.1µM*	-5.8%	16.1%	16.4µM*
Cc1ccccc1CN1C(=O)CN(S(C)(=O)=O)CC1(C)C(=O)Nc1ccc2c(c1)OCCO2 (configuration not stated)	·	-0.2	8.7%	·	·	10.6%
CC(C)(C)c1ccc(C(=O)c2c[nH]c(C(=O)NCCCN3CCOCC3)c2)cc1	-2.1%	12.0	?	8.0%	?	18.4µM*
O=C(COC(=O)c1ccccc1O)NC12CC3CC(CC(C3)C1)C2	0.2%	1.1	11.6µM*	0.7%	3.8%	18.4µM*
CN(C)c1ccc(CNC(=O)C2CCN(S(=O)(=O)c3cn(C)cn3)CC2)cc1	·	·	1.1%	·	·	-22.5%
COC(=O)CCN1CCC2CC1c1cc(Cl)ccc12 (configuration not stated)	·	-18.8	-10.1%	-42.3%	?	-7.3%
CCc1nc(N2CCN(C(C)=O)CC2)c2c3c(sc2n1)CC(C(C)(C)C)CC3 (configuration not stated)	-0.1%	3.6	?	10.3%	3.5%	11.6µM*
Cc1ccsc1/C=C(\C(=O)c1ccc(OC(C)C)cc1)c1nc2ccccc2o1	2.3%	-66.7*	16.4µM*	8.2µM*	17.9%	18.4µM*
CCCN1CCN(CCCNC(=O)c2ccc3nc(N4CCCCC4)sc3c2)CC1	19.4%	-9.3	-1.9%	26.4%	10.2%	-21.3%
Cn1c(C(c2cc3ccccc3n2C)c2cc3ccccc3n2C)cc2ccccc21	·	·	5.62µM*	·	·	3.55µM*
Cc1ccccc1NC(=O)/C(=C/c1ccco1)c1ccccc1	-14.9%	-10.5	23.1µM*	-4.5%	-4.2%	11.6µM*
CC[C@H](C)NC(=O)CCCc1nnc2n(CCC(C)C)c(=O)c3sccc3n12	·	·	-25.8%	·	·	?
Cc1cccc(-c2ccc3[nH]c4c(c3c2)CCN2C[C@H]3[C@H](C)ON(C)[C@H]3C[C@@H]42)c1	·	-9.0	?	·	·	14.6µM*
CCOC(=O)c1c(-c2cccs2)csc1NC(=O)CNCCN1CCOCC1	-0.9%	·	·	·	·	·
CCCc1cc(=O)oc2cc(OC(=O)CN3C(=O)NC4(CCCC4)C3=O)ccc12	-3.5%	1.7	-21.0%	-21.5%	0.4%	-26.8%
SMILES	BCR signal inh	IL1B secr inh	TDP1 cell CPT	SW480 rereplic	MCF10A rereplic	DT40 TDP1 no CPT
COc1ccc2[nH]c3c(c2c1)CCN1C(=O)C(CC(=O)NCC24CC5CC(CC(C5)C2)C4)C[C@H](C(=O)N2CCCCC2)[C@@]31C (some centres not stated)	?	-64.2*	?	0.6%	?	18.4µM*
COc1ccc2nc(N/C(N)=N/S(C)(=O)=O)nc(C)c2c1	-5.9%	-7.8	-5.8%	-2.1%	?	8.6%
Cc1cc(C(=O)OCC(=O)NC2CCCC2)c2ccccc2n1	6.8%	3.8	2.4%	-15.8%	4.3%	9.6%
COCCNc1nc(NCc2cccs2)nc2ccsc12	·	-90.0*	?	·	·	25.9µM*
CCCCC[C@H](C)N1C[C@@H](COCc2ccccc2)Oc2cc(N3CC[C@@H](O)C3)ccc2S1(=O)=O	·	4.8	?	·	·	?
Cc1ccc(/C=N/n2cnc3sc(C)c(C)c3c2=O)o1	-0.2%	6.8	0.0%	-26.1%	-0.9%	-13.5%
Cc1nc2ccccn2c1-c1csc(NCc2ccco2)n1	?	?	13µM*	-7.7%	10.5%	20.6µM*
Cc1cccc(C(=O)OCC(=O)NC(C)CCc2ccccc2)c1O (configuration not stated)	-1.2%	10.8	11.2%	-4.1%	?	-18.8%
CCOCCCNC(=O)C1CCCN(c2ncnc3onc(C)c23)C1 (configuration not stated)	·	·	16.4µM*	·	·	20.6µM*
O=C(Cc1ccccc1Cl)NNC(=O)Nc1ccccc1	-2.2%	9.6	5.6%	29.1µM*	0.4%	9.2%
COc1cc(OC)cc(C(=O)NC2CC(C)(C)NC(C)(C)C2)c1	-4.3%	-4.0	0.2%	-8.0%[9.22 µM]	-3.3%	6.4%
COc1ccc(NC(=O)C2CCN(C(=O)Nc3ccccc3)CC2)cc1S(=O)(=O)N(C)C	?	-1.3	-16.3%	-1.9%	0.5%	2.0%
Cc1cccc(-n2c(=O)c3c(c4cc(C)ccc4n3C)n(Cc3ccccc3F)c2=O)c1	·	·	-14.3%	·	·	?
